Screens as filed in PubChem BioAssay.
VLA-4 inh: inhibition in human VLA-4 binding assay, primary screen, VLA-4 allosteric modulator project, MLPCN library, flow cytometry, VLA-4 expressing cells. AID 2557, 2010. Integrin alpha-4 (Homo sapiens), P13612. inhibition, % (about 7 µM as worked out from the volumes in the protocol). ligand binding flow cytometry. hit rate 0.2% among 330,000; in the data active means inhibition above about 50%
V-ATPase pHluor: regulators of yeast V-ATPase proton pumping, primary screen, pHLuorin cytosolic pH fluorescence; S. cerevisiae; response, % at 10 µM; hit rate 0.37% among 350,000; AID 504577, 2011; in the data active means response mostly above about 7.3%, no sharp cut-off; inactive means mostly below about 5.4%; further: actives read high
GASC-1 inh: inhibitors of GASC-1 histone demethylase, primary screen, biochemical, fluorescence, DELFIA europium | GST-JMJD2C(1-420) H3K9me3 demethylation | inhibition, % at 2.35 µM | hit rate 0.069% among 330,000 | Lysine-specific demethylase 4C (Homo sapiens), Q9H3R0;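 active means more than half of a compound's replicate wells show inhibition beyond 50%, single wells judged on their own value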;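 further: signal counts dimethyl H3K9 product captured on neutravidin plate; 0% = median of DMSO wells and 100% = 0.3 times that DMSO median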
Exocytosis inh: LAMP-1 surface exposure blockers, TALL-104 cells – cell-based, flow cytometry, MLPCN library, primary screen | TALL-104 LAMP-1 surface exposure; cells stimulated with thapsigargin and PMA | inhibition, % at 10 µM | hit rate 0.66% among 360,000;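 active means inhibition above about 55%, limit read from the data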
MEX-5 binding: MEX-5 zinc finger RNA-binding disruptors – biochemical, C. elegans, fluorescence polarization, MLPCN library, primary screen. Zinc finger protein mex-5 (Caenorhabditis elegans), Q9XUB2. MEX-5/FITC-TCR2 RNA binding; stronger effect = lower value. activity score (negative = inhibition of binding), % at 10 µM. hit rate 0.38% among 300,000;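 active means inhibition past about -25% in most replicates, and total fluorescence under double the plate's negative control median, limit read from the data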;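 further: 0% = DMSO and -100% = 5 µM competing unlabeled TCR2 RNA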
Target sequence (Q9XUB2 whole entry, looked up): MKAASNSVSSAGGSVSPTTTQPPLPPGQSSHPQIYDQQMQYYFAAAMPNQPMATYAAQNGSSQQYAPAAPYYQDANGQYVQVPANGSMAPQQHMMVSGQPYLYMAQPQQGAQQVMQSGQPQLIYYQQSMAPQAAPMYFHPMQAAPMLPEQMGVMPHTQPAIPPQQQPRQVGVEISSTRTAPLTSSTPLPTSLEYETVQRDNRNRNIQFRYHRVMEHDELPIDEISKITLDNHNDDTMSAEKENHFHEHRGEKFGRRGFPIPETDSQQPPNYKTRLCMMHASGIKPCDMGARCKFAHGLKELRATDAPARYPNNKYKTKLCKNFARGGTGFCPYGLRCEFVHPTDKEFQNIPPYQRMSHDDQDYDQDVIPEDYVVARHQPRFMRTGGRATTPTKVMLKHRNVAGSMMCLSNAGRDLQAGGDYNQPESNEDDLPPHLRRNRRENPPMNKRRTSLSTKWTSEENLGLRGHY
m5-HT2A agonist: mouse Htr2a agonists via beta-arrestin recruitment, primary screen, cell-based, luminescence; 5-hydroxytryptamine receptor 2A (Mus musculus), P35363; CHO-K1 mHTR2A beta-arrestin complementation; percent of 30 µM serotonin response; activation, % at 7.6 µM; hit rate 0.66% among 360,000; AID 624169, 2012;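 active means activation above a run cutoff, the mean activation of all tested compounds plus 3 SD, cut at about 14% in these data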;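 further: 0% = plate median of compound wells and 100% = 30 µM serotonin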
Granule exo CP1: inhibitors of lytic granule exocytosis, confirmation, TALL-104 cells, flow cytometry, Cherry Pick01; shares compounds with Exocytosis inh; LAMP-1 externalization; stimulated with PMA plus thapsigargin; inhibition, % at 10 µM; hit rate 11% among 1,500; in the data active means inhibition above about 60%;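 further: 0% = stimulated vehicle wells and 100% = unstimulated wells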
* marks the source's active call; other numbers are inactive results; · = no result shown; ! = not confirmed by another sample. This is a sample that favours compounds with a hit; in the whole collection about 2.2% have one here.

SMILES | VLA-4 inh | V-ATPase pHluor | GASC-1 inh | Exocytosis inh | MEX-5 binding | m5-HT2A agonist | Granule exo CP1
CC(=O)c1sc2nc(C)c3c(c2c1N)CCCC3 | -11 | -1 | -22 | 62* | -4 | 1 | -5
CCOc1ccccc1NC(=O)CN1C(=O)NC(Cc2c[nH]c3ccccc23)C1=O (stereo not given) | -11 | 0 | -1 | -1 | · | -3 | ·
CN(C(=O)C1CCC(=O)N(Cc2cccc(F)c2)C1)C1CCCCC1 (stereo not given) | 18 | -2 | -6 | -2 | -4 | 3 | ·
O=C(CCN1CCCCC1)c1ccc2c(c1)OCO2 | -6 | 1 | 8 | 80* | -3 | -1 | 13
CCCCC[C@@H](C)N1C[C@@H](COCc2ccccc2)Oc2cc(N3CC[C@H](N(C)C)C3)ccc2S1(=O)=O | · | · | · | 56* | · | 0 | 69*
CCN(c1ccccc1)S(=O)(=O)c1ccc(C(=O)N(CCCN(C)C)c2nc3cc4c(cc3s2)OCO4)cc1 | 5 | 2 | -9 | 70* | -1 | -11 | 3
CN1CCN(C(=O)OCCOCCOC(=O)N2CCN(C)CC2)CC1 | · | 2 | · | 60* | · | 1 | -4
Cc1ccc(-n2cc(-c3ccccc3)c3c(N4CCN(C)CC4)ncnc32)cc1 | 16 | -1 | 11 | 69* | -1 | -6 | 7
CN(C)CCCn1c2c3ccccc3ccc2c2oc(=O)c3ccccc3c21 | · | -9 | · | 56* | · | -15 | 23
CCO[C@H]1OC(C(=O)Nc2ccccc2)=C[C@@H](c2cn(C(C)=O)c3ccccc23)[C@@H]1CCCO | · | 5 | -1 | -2 | 1 | 4 | ·
O=C1CCC2CCCCC2(O)O1 (stereo not given) | -4 | 2 | 17 | 64* | -1 | 1 | -3
CN(C(=O)c1cccs1)c1ccc(OCC(=O)Nc2ccc(C(=O)O)cc2)cc1 | -15 | -2 | 1 | 0 | 1 | 1 | ·
Cc1ccc(C)c(CN2CCC(CNC(=O)Nc3ccc(F)c(Cl)c3)CC2)c1 | 5 | 0 | 80 | 58* | 1 | -10 | 0
OCC1(CCc2ccccc2)CCCN(C/C=C/c2ccccc2)C1 (stereo not given) | -10 | 0 | -8 | -6 | 1 | -6 | ·
O=C(CCN1CCOCC1)c1ccc2c(c1)OCCO2 | -1 | -2 | 4 | 85* | -5 | -5 | -8
C1CCc2nc3c(nc2C1)CCCC3 | -18 | 1 | -4 | -2 | 2 | 1 | ·
CCOc1ccc(NC(=O)C2C(c3ccccc3)C2(Cl)Cl)cc1 (stereo not given) | 19 | -1 | -2 | 81* | 1 | -1 | -14
Cc1ccc(Nc2nc(NCc3ccco3)c3ccccc3n2)cc1 | 1 | 9 | -41 | 69* | 1 | -11 | 67*
O=C(Nc1ccc(F)c(Cl)c1)c1cc(-c2ccco2)on1 | -7 | -3 | -5 | -10 | 2 | -4 | ·
COc1ccc(CC(=O)NCC2CCCN(Cc3ccc(F)c(OC)c3)C2)cc1 (stereo not given) | 18 | -2 | -14 | 59* | -1 | -2 | -14
O=C(CSc1nc(C2CC2)nc2ccccc12)Nc1ccccc1 | 2 | 1 | 1 | 78* | 2 | 3 | -4
CSc1nc(N)nc2c1ncn2CC(=O)NCc1ccc2[nH]ccc2c1 | 17 | 1 | 12 | 1 | · | -2 | ·
CC[C@@]1(C(=O)OC)N[C@H](CN(C)C(=O)COc2ccccc2)[C@@H]2C(=O)N(C)C(=O)[C@@H]21 | 23 | -2 | · | -1 | · | 0 | ·
Cc1cc(C)nc(SCC(=O)c2ccc(F)cc2)n1 | 8 | 0 | 10 | -7 | -1 | 5 | ·
CCOc1cc(CNCc2ccccc2)ccc1OCc1ccc(Cl)cc1 | 8 | 0 | -18 | 90* | 1 | 0 | 22
SMILES | VLA-4 inh | V-ATPase pHluor | GASC-1 inh | Exocytosis inh | MEX-5 binding | m5-HT2A agonist | Granule exo CP1
CC(C)(C)NC(=O)C(OC(=O)c1cccs1)c1ccc(F)cc1 (stereo not given) | -15 | -3 | -4 | 66* | 2 | 1 | -4
COc1cc(CN2CCCC(N3CCN(c4ccc(F)cc4)CC3)C2)ccc1F (stereo not given) | 0 | 0 | 3 | 61* | 0 | -13 | -14
CCc1cc2cc(C)ccc2nc1SCC(=O)NC1CCCC1 | 2 | -4 | 29 | 92* | 1 | 1 | -4
C#CCOCCOCCOCCNc1nc(N2CCN(C(=O)CCCCCCCCCCNC(=O)Cn3cc(C[C@@H](C)O)nn3)CC2)nc(N2CCN(C(=O)CCCCCCCCCCNC(=O)[C@@H]([C@H](C)CC)n3cc(CCCCCN)nn3)CC2)n1 | 6 | 11 | 13 | 0 | · | 9 | ·
COc1ccc([C@H]2CC(=O)C=C(c3ccc(Cl)c(C(F)(F)F)c3)C2)cc1OC | 0 | -4 | -6 | -1 | · | 4 | ·
CCN(CC)CCNc1nc(-c2ccc(OC)cc2)c(-c2ccc(OC)cc2)s1 | 4 | 0 | 4 | 66* | -2 | -2 | -2
O=S(=O)(c1ccc(SCCO)nc1)N1CCOCC1 | 2 | 2 | 4 | 60* | · | 3 | -10
Cc1cc(C)c(C)c(S(=O)(=O)N2CCC(C(=O)N3CC(C)CC(C)C3)CC2)c1C (stereo not given) | -3 | 7 | 22 | 2 | 3 | 5 | ·
CCCCn1c(-c2nonc2NC(=O)c2ccccc2Cl)nc2ccccc21 | · | 1 | · | 77* | · | -1 | -14
CCC(C)[C@H](NC(=O)NCc1ccccc1)C(=O)O (stereo not given in full) | 19 | 12 | 4 | 100* | -3 | 7 | -11
OC1(c2cccc(C(F)(F)F)c2)CCN(c2ncnc3c2[nH]c2ccc(F)cc23)CC1 | · | -5 | · | 96* | · | 1 | 68*
Cc1ccc(-c2nn(-c3ccccc3)cc2C=C2C(=O)CC(C)(C)CC2=O)cc1 | 5 | 2 | -3 | 52 | -3 | 0 | ·
Cc1ccccc1CC(=O)Nc1ccc2c(c1)c(=O)n(C)n2-c1cccs1 | · | · | · | 7 | · | -6 | ·
CCOC(=O)c1ccc(Nc2ncccc2[N+](=O)[O-])cc1 | -3 | -2 | 0 | -4 | -2 | 3 | ·
O=C(NC1CC1)c1ccc2c(c1)N(Cc1ccccc1)CCS2 | 5 | -2 | 10 | -21 | 2 | 3 | ·
Cc1ccc(Nc2nc(C(=O)N3CCC(C(=O)NCc4ccccc4)CC3)cs2)cc1 | 2 | -2 | -8 | 65* | -2 | 2 | -4
O=C(NCCCN1CCOCC1)NC12CC3CC(CC(C3)C1)C2 | 0 | -2 | -11 | -2 | 0 | 0 | ·
c1cncc(-c2ccc3ncnc(NCc4ccc5c(c4)OCO5)c3c2)c1 | 8 | -3 | · | 6 | · | -1 | ·
NC1=NC2OC(CO)C(O)C2O1 (stereo not given) | · | 0 | · | 4 | · | 0 | ·
